Assay outcomes deposited in PubChem by National Center for Advancing Translational Sciences (NCATS).
Nrf2 activator – Nrf2 pathway activation; Potency, µM (doses to about 46.1 µM), inactives show at the top dose activation, most hits filed as activators; 410,000 compounds, 0.31% hits; AREc32 ARE-luciferase reporter (MCF7-derived line), luminescence, 24 h; note: potency is the fitted concentration of half-maximal effect; % of control where 0% means no effect; nearly all actives have a fitted effect of over 65% in size
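AREc32 cells carrying an ARE-driven firefly luciferase, 1000 cells/well in OPTI-MEM with 5% FBS, dosed after overnight attachment and incubated 24 hr at 37 deg C. Steady-Glo luminescence read after 30 min at RT.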
BRCA1 expr act – activators of BRCA1 expression; MCF7-BRCA1-FFLuc reporter, luminescence, 48 h; response scale: scaled: vehicle 0%, 10 µM genistein 100%; Potency, µM (doses to about 46.1 µM), for inactives: at the highest dose activation, hits mostly activators; 380,000 compounds, 1.1% hits; AID 624202; note: potency is the fitted concentration of half-maximal effect; nearly all actives have a fitted effect of over 80% in size
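First, MCF7-BRCA1-FFLuc cells (2000/well) attach for 2 h; next, compounds are pin-added and incubated 48 h at 37 °C; finally, luciferase reagent is added and luminescence read after 15 min.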
ELG1 repair inh – ELG1-dependent DNA repair inhibition | 330,000 compounds, 2.3% hits | AID 504467 | Potency, µM (titrated, usually from 46.1 µM), for inactives: top-dose activity change, negative = inhibition, hits mostly inhibitors | HEK293T ELG1-luciferase reporter, luminescence, 16 h; DNA damage induced by 5-fluorouridine; note: potency is the fitted concentration of half-maximal effect; % is set by controls: 0 for no effect and ±100 for the full control effect; nearly all actives have a fitted effect of over 55% in size
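Step one: seed 2,000 cells per well. Step two: pin-transfer compound or DMSO alongside 5-fluorouridine. Step three: incubate 16 hr, 37 °C, 5% CO2. Step four: add ONE-Glo, wait 30 min, read luminescence.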
IL-2 act – IL-2 activation; activation, % (series mostly up to about 46 µM); IL-2 activation reporter assay, cell-based qHTS; stimulated with anti-CD3/CD4/CD28 beads; in transgenic mouse T cells; 360,000 compounds, 0.065% hits; in the data active = activation above about 50%; inconclusive = mostly about 30% to 49%; note: 0% is about no effect
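Unstimulated transgenic mouse T cells; 60-min compound exposure; bead-based TCR/CD4/CD28 stimulation; 18 h culture, 37 degrees C; dual fluorescence (EGFP, DsRed) plate cytometry.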
Numbers without * were called inactive; ? = inconclusive; . = no result given. An excerpt weighted towards active compounds, which were near 3.1% of everything screened. Unless noted, calls come from the whole dose curve; as a rule, active = well fitted curve in the direction sought with a large enough effect; inconclusive = small, poorly fitted or top-dose-only effect, or another doubt; inactive = no such curve, though single readings can be large; an effect the other way counts as inactive or inconclusive.

SMILES	Nrf2 activator	BRCA1 expr act	ELG1 repair inh	IL-2 act
Nc1ccc(-c2nnc(-c3ccc(N)cc3)o2)cc1	-0.2%	5.62µM*	?	-3.4
CC(=O)c1sc(NC(=O)c2ccc(Cl)cc2)nc1C	1.5%	3.16µM*	?	0.6
O=C(Nc1ccccc1)C(Cc1ccccc1)N1Cc2ccccc2C1=O (stereo unspecified)	-1.3%	.	.	.
Cc1cc(C)cc(N(C(=O)c2cc3ccccc3oc2=O)C2C=CS(=O)(=O)C2)c1 (stereo unspecified)	14.1µM*	-20.3%	-10.0%	-1.9
O=C(Nc1ccc(Cl)cc1)N1CCC(c2nc(-c3ccccc3Cl)no2)CC1	0.6%	-65.1%	13µM*	-2.2
COc1ccc(NC(=O)NNC(=O)c2cc(C3CC3)nc3ccccc23)c(OC)c1	1.9%	-12.0%	13µM*	1.6
O=C(c1cccs1)N1CCCc2cc(NS(=O)(=O)c3ccc(Br)cc3)ccc21	-1.1%	.	.	.
COc1ccc(NC(=O)CN(Cc2ccccc2)S(=O)(=O)c2ccc(C)cc2)cc1Cl	5.1%	.	.	.
CSCCC(c1nc2ccccc2[nH]1)n1c(-c2ccc3ncccc3c2)nc2ccccc21 (stereo unspecified)	.	.	.	-0.1
COc1ccccc1/C=C/c1nc2ccccc2n1C(C)C	24.5%	.	.	.
COc1ccccc1Cc1c(C(C)(C)C)nc2c3ccccc3ccn12	0.9%	-63.2%	.	0.1
Cc1cccc(NC(=S)NCCc2ccccc2)n1	3.8%	-28.6%	?	1.0
COc1cccc(/C=N/Nc2nc3ccccc3n3cnnc23)c1	0.2%	4.6%	?	1.1
C/C(NC(=O)c1ccccc1)=C1/C(=O)CC2C1C2(C)C (stereo unspecified)	3.4%	11.2µM*	?	-1.5
COc1ccc(C(=O)/C=C/c2cc(OC)c(O)c(OC)c2)c(F)c1	15.8µM*	-89.1%	8.2µM*	0.8
COc1ccccc1NC(=O)C1=C(C)Nc2nc(-c3ccco3)nn2C1c1cccc(C)c1 (stereo unspecified)	3.1%	.	.	.
CC(=O)c1cccc(NC(=O)c2noc3c2CCCC3)c1	4.7%	.	.	.
S=C(Nc1ccc(Br)cc1)Nc1ccc2c(c1)OCCO2	-0.6%	11.2µM*	?	-2.6
CCn1nc([N+](=O)[O-])c(C(C#N)c2nc3ccccc3n2C)c(Cl)c1=O (stereo unspecified)	?	-36.9%	-0.1%	-1.4
CC(=O)c1c(C)[nH]c(C(=O)OCc2ccc(Br)cc2)c1C	10.3%	57.9%	18.3µM*	-2.6
c1ccc(-c2nnc(-c3c[nH]c4ccccc34)nc2-c2ccccc2)cc1	0.1%	-32.4%	23.1µM*	0.1
Cc1cccc(NC(=O)c2ccc(S(=O)(=O)NCc3cccnc3)cc2)c1	0.3%	-21.0%	14.6µM*	5.3
CCOc1cc(-n2cnnn2)c(OCC)cc1NC(=O)c1cnccn1	0.1%	-26.4%	5.8%	-1.7
COc1ccc(S(=O)(=O)NCc2ccncc2)cc1OC	-1.1%	-46.7%	7.31µM*	-1.1
COc1ccc(NC(=O)Nc2ccc3oc(C)nc3c2)cc1	0.6%	2.82µM*	?	-3.9
SMILES	Nrf2 activator	BRCA1 expr act	ELG1 repair inh	IL-2 act
COc1ccccc1N1CCN(C(=S)Nc2ccc3nc(N4CCOCC4)cc(C)c3c2)CC1	13.2%	-56.3%	18.3µM*	-4.1
CCCSC(=S)c1c(C)[nH]n(-c2ccccc2)c1=O	0.3%	-58.8%	13µM*	-0.3
Cc1cc(/C=C2\SC(=S)NC2=O)c(C)n1-c1cccc(O)c1	5.1%	2.82µM*	?	3.4
COc1ccc(NC(=O)Nc2cccc(OC)c2)cc1	0.3%	11.2µM*	.	0.2
COc1ccc(/C=N/NC(=O)c2cc(-c3ccccc3)nc3ccccc23)c(OC)c1	5.3%	3.5%	11.6µM*	-0.2
O=C(C1CCCCC1)N(Cc1cccnc1)c1nc2c(F)cccc2s1	3.3%	.	.	.
CCN1/C(=C/c2ccc3cc(C)ccc3[n+]2CC)Sc2cc(C)c(C)cc21	-0.5%	-52.1%	?	0.7
CC(=O)c1cc(-c2ccc(F)cc2)n(CC(=O)NCc2ccc(C)cc2)c1C	0.5%	.	.	.
O=C(CN1C(=O)COc2ccc(S(=O)(=O)NC3CCCC3)cc21)Nc1ccc(Cl)cc1	6.9%	.	.	.
COc1cccc(N2CCN(C(=O)C3CCCN(S(=O)(=O)c4ccc(Br)s4)C3)CC2)c1 (stereo unspecified)	5.0%	.	.	.
Cc1ccc2c(=O)cc(CSc3ccccc3)[nH]c2c1C	-0.1%	.	.	.
CCOC(=O)c1sc(NC(=O)c2ccccc2)cc1C	-0.8%	?	?	-2.2
Cc1ccc(S(=O)(=O)N2CCOCC2)cc1C(=O)N(Cc1nnc(-c2ccccc2Cl)o1)C1CC1	2.8%	-9.9%	10.3µM*	-3.6
Cc1ccc2c(CC(=O)N(Cc3ccc(Cl)cc3)Cc3ccco3)coc2c1	9.1%	.	.	.
CCNC(=O)CC1C(=O)N(c2ccc(F)cc2)C(=O)N1CCOC (stereo unspecified)	-1.1%	.	.	.
CCCc1cc(=O)oc2c(C)c3c(cc12)CN(CCc1ccc(Cl)cc1)CO3	5.4%	.	.	.
Cc1cccc(NC(=O)CSc2nc3n[nH]c(C)c3c(=N)n2-c2cccc(Cl)c2)c1	3.2%	.	.	.
CCCCN(c1ccccc1)c1ncnc(N)c1[N+](=O)[O-]	-0.1%	6.3%	2.59µM*	1.6
CC1CCN(C(=O)c2ccc(NC(=O)c3ccccc3)cc2)CC1	0.0%	3.8%	6.2%	-0.4
NC1CCc2ccccc21 (stereo unspecified)	.	3.8%	.	.
Cc1nccc(-c2sc(-c3cccs3)nc2C)n1	12.6µM*	-17.7%	?	-0.6
Cc1cc2ncc(-c3cccc(Cl)c3)cn2n1	0.9%	0.0%	?	0.2
O=C(Cc1cccs1)Nc1nc2ccccc2s1	11.9%	7.08µM*	?	0.0
COc1ccc(N2CC(C)Cn3c2nc2c3c(=O)n(Cc3ccccc3)c(=O)n2C)c(OC)c1 (stereo unspecified)	0.2%	-17.6%	18.3µM*	-0.4
CC(CSc1nc2ccccc2s1)Cn1c(N2CCCC2)nc2c1c(=O)[nH]c(=O)n2C (stereo unspecified)	2.4%	-31.9%	14.6µM*	-0.2
SMILES	Nrf2 activator	BRCA1 expr act	ELG1 repair inh	IL-2 act
Cc1cc(NC(=O)c2ccc(Cl)cc2)no1	1.8%	3.98µM*	?	-1.6
CCN(Cc1ccccc1)C(=O)CN1C(=O)COc2ccc(S(=O)(=O)N3CCOCC3)cc21	-0.3%	.	.	.
COc1ccc(CCNC(=O)C(=O)NCC(c2ccco2)S(=O)(=O)c2ccccc2)cc1OC (stereo unspecified)	-0.3%	.	.	.
COc1ccccc1NC1=C(N2CCCCC2)C(=O)c2ccccc2C1=O	-0.9%	-93.7%	1.84µM*	-0.7
Cc1ccc2occ(CC(=O)Nc3ccc(Cl)c(C(F)(F)F)c3)c2c1	-0.4%	.	.	.
Cc1ccc(NC(=O)c2c(C)oc3ccc(O)c(CN4CCCCCC4)c23)c(C)c1	14.6%	.	.	.
